# In the library only some 6.7% were active in any assay of this set; here they are far more common.
# T cruzi growth-1: inhibitors of T. cruzi proliferation. 77,000 tested, 5.9% active. AID 624255. T. cruzi beta-gal in NIH3T3, GalScreen luminescence, 90 h. inhibition, % at 8.34 µM;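 active = mean inhibition above about 93%, with at least 55% of replicates each passing it, limit read from the data, passing the limit was not always enough; inconclusive = only one of those two conditions holds; inactive = neither condition holds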
# Pf Dd2 inh: inhibitors of Plasmodium falciparum Dd2 growth; P. falciparum Dd2 growth, SYBR Green, 72 h; stronger effect = lower value; activity change, % at 10 µM; 94,000 tested, 2.3% active; in the data active = activity change below about -80%; inconclusive = no clear call, values can overlap the other calls
# C diff HTS: inhibitors of Clostridium difficile growth. growth activity, negative = inhibition, % at 16 µg/mL (by protocol). 86,000 tested, 0.25% active. Clostridium difficile clinical isolate growth, OD600, 24 h; stronger effect = lower value;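 active = mean growth activity at or below -80% and every replicate also at or below -80%; inconclusive = mean at or below -80% but some replicate above -80%; inactive = mean growth activity above -80%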;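 note: 0% = DMSO wells and -100% = levofloxacin 16 µg/mL wells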
# T cruzi growth-2: Trypanosoma cruzi proliferation inhibition; inhibition, % at 8.35 µM; shares compounds with T cruzi growth-1; AID 651739; T. cruzi beta-gal in NIH3T3, GalScreen luminescence, 90 h; 5,600 tested, 72% active;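 active = mean replicate inhibition above about 95% and at least 55% of replicates individually reaching it, limit read from the data; inconclusive = only one of the two criteria is met; inactive = neither criterion is met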
# T cruzi growth-3: Trypanosoma cruzi proliferation inhibition; 5,600 tested, 21% active; T. cruzi beta-gal in NIH3T3, GalScreen luminescence, 90 h; shares compounds with T cruzi growth-1; inhibition, % at 2.09 µM;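 active = mean inhibition above about 95%, with at least 55% of replicates also reaching it, limit read from the data; inconclusive = meets just one of the two conditions; inactive = meets neither condition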;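 note: plate controls were neutral control median for no effect and positive control median for full effect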
# NIH3T3 tox: NIH/3T3 (mouse) viability loss. shares compounds with T cruzi growth-1. NIH/3T3 viability, CellTiter-Glo ATP luminescence, 90 h. cytotoxicity (signal decrease), % at 8.35 µM. AID 651742. 5,600 tested, 14% active;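 active = mean signal decrease across replicates above about 35% based on untreated-well scatter, with enough replicates individually passing, limit read from the data; inconclusive = no rule stated though some were filed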;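 note: 0% = median of neutral control wells and 100% = median of positive control wells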
# 3T3 cytotox 2: kills mouse NIH/3T3 fibroblasts; inhibition, % at 24.9 µM; NIH/3T3 viability, CellTiter-Glo ATP luminescence, 90 h; shares compounds with T cruzi growth-1; 5,600 tested, 56% active;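 active = mean loss of cell viability signal at or above a set limit, and enough replicates individually reaching it; inconclusive = meets only the mean limit or only the replicate share; inactive = meets neither condition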;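 note: 0% = median of neutral control wells and 100% = median of positive control wells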
# Numbers without * were called inactive; ? = inconclusive; . = no result given.
SMILES,T cruzi growth-1,Pf Dd2 inh,C diff HTS,T cruzi growth-2,T cruzi growth-3,NIH3T3 tox,3T3 cytotox 2
CO[C@@H]1CN(C)C(=O)c2ccc(NC(=O)c3ccccc3)cc2OC[C@@H](C)N(C(C)=O)C[C@H]1C,-11,5,-1,.,.,.,.
COc1cccc(CNC(=O)C[C@H]2C=C[C@@H](NS(=O)(=O)c3ccccc3OC)[C@H](CO)O2)c1,42,2,3,.,.,.,.
COc1cc(CN2C[C@@H]3N[C@H](C2)C3c2ccc(-c3cccc(OC)c3)cc2)cc(OC)c1 (stereo partly drawn),.,-75,47,.,.,.,.
C[C@H](CO)N1C[C@H](C)[C@H](CN(C)Cc2ccccc2)Oc2c(NS(=O)(=O)c3ccccc3)cccc2C1=O,85,-24,-3,.,.,.,.
CCC(=O)N1CC[C@H]2[C@@H]1c1cc(-c3cccc(F)c3)ccc1N(C)[C@H]2CO,77,-2,-5,.,.,.,.
C[C@H](CO)N1C[C@H](C)[C@@H](CN(C)Cc2ccc(C(=O)O)cc2)OCCCC[C@H](C)Oc2ccc(NS(=O)(=O)c3cccs3)cc2C1=O,-18,54,-2,.,.,.,.
Cc1ccc(S(=O)(=O)N(C)C[C@H]2Oc3ccc(NC(=O)Cc4ccccc4)cc3CC(=O)N([C@H](C)CO)C[C@H]2C)cc1,81,-13,3,.,.,.,.
C[C@@H]1CN([C@H](C)CO)C(=O)c2cc(NS(=O)(=O)c3cccs3)ccc2O[C@@H](C)CCCCO[C@H]1CN(C)S(=O)(=O)c1ccccc1,.,-19,-30,.,.,.,.
C[C@@H]1CN([C@@H](C)CO)C(=O)c2cc(C#CCN(C)C)cnc2O[C@@H]1CN(C)Cc1ccc(C(=O)O)cc1,109*,17,2,?,22,-15,1
N#C[C@H]1[C@@H](c2ccc(C#Cc3ccccc3F)cc2)[C@@H](CO)N1C(=O)C1CC1,103*,-65,7,104*,104*,5,30*
O=C(C[C@H]1CC[C@H]2[C@@H](COC[C@H](O)CN2S(=O)(=O)c2ccc(F)cc2)O1)NCC1CCCCC1,22,.,79,.,.,.,.
CN1[C@@H]2Cn3c(ccc(-c4ccccc4)c3=O)[C@H]1[C@@H](C(=O)NC1CCCCC1)[C@@H]2CO,4,4,-1,.,.,.,.
N#Cc1ccc(-c2ccc3c(c2)[C@@H]2[C@@H](CCN2C(=O)c2ccccc2F)[C@H](CO)N3)cc1,94,-16,3,.,.,.,.
Cc1cccc(S(=O)(=O)N2C[C@@H]3N[C@H](C2)C3c2ccc(-c3ccncc3)cc2)c1 (stereo partly drawn),.,-80,-16,.,.,.,.
COCC(=O)N1CCCCN2[C@H](CO)[C@H](c3ccc(-c4ccc(OC)cc4)cc3)[C@@H]2C1,103*,13,-10,76,11,22,32*
O=C(c1ccccc1F)N1CC[C@@H]2[C@@H](CO)Nc3ccc(C#Cc4ccccc4)cc3[C@@H]21,?,-35,7,109*,86,9,104*
COc1ccc(S(=O)(=O)N(C)C[C@H]2OCCCC[C@H](C)Oc3ccc(NS(=O)(=O)c4cccs4)cc3C(=O)N([C@@H](C)CO)C[C@@H]2C)cc1,107*,-71,5,112*,33,-8,-8
CN(C[C@H]1N[C@@H](CO)[C@H]1c1ccc(C2=CCCCC2)cc1)S(C)(=O)=O,14,-9,-2,.,.,.,.
COc1ccc(NC(=O)N(C)C[C@@H]2OCCCC[C@@H](C)Oc3ccc(NC(=O)Nc4ccc5c(c4)OCO5)cc3C(=O)N([C@H](C)CO)C[C@H]2C)cc1,76,-26,1,.,.,.,.
C[C@@H]1CCCCO[C@@H](CN(C)C(=O)Nc2cccc3ccccc23)[C@@H](C)CN([C@H](C)CO)C(=O)c2cc(NS(=O)(=O)c3cccs3)ccc2O1,86,6,11,.,.,.,.
C[C@@H]1CN([C@@H](C)CO)C(=O)c2cccc(NC(=O)c3ccc(-c4nccs4)cc3)c2O[C@@H]1CN(C)Cc1ccccc1,71,-21,-6,.,.,.,.
C/C=C/c1ccc2c(c1)O[C@H](CN(C)S(=O)(=O)c1ccc(C)cc1)[C@H](C)CN([C@H](C)CO)S2(=O)=O,117*,-11,4,107*,52,6,78*
O=C(Nc1cccc(F)c1)N1CCCCN2[C@@H](CO)[C@@H](c3ccc(-c4ccncc4)cc3)[C@@H]2C1,?,-58,11,104*,83,23,43*

# High-throughput results (PubChem)
